Experimental data published in PubChem BioAssay.
Active and inactive are the calls of the source.

What was measured:
Albumin (Bos taurus) = Albumin (Bos taurus) (UniProt P02769); assay: bovine serum albumin binders on microarray, profiling panel, artefact control for SMM control protein annotation, biochemical, small-molecule microarray, Alexa647 label, 635/667 nm fluorescence (AID 1118); conditions: BSA-A647 binding, fluorescence 635 nm, higher = more signal;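 further: score merges 667 nm emission intensity and signal-to-noise per printed compound spot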
Albumin (Bos taurus), sequence (P02769 whole entry, looked up): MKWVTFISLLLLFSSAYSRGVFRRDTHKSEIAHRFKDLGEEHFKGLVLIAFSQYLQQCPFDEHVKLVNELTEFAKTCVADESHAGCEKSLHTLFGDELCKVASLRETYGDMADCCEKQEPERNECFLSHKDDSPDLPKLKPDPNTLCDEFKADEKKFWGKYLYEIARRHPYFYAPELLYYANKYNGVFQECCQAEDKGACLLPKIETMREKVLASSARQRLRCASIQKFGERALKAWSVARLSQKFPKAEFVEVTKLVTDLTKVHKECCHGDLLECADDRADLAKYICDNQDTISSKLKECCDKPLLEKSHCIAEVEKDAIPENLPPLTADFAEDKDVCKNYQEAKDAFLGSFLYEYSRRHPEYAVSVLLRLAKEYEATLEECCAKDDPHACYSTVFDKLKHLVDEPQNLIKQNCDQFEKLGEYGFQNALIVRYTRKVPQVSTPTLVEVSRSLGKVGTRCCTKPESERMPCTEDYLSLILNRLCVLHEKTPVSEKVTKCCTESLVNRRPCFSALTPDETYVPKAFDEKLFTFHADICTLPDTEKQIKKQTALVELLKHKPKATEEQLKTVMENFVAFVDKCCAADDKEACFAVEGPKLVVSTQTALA

[1] = small-molecule microarray binders of probe aXIP, primary screen, biochemical, NeuroSMM set, 635/667 nm fluorescence (AID 1119); conditions: higher = more signal, called active from +8 up or from −8 down;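 further: probe is the protein aXip251-270 applied at 1 µg/mL to compound-printed slides; binding of probe to printed compounds measured as 667 nm fluorescence plus signal to noise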
[2] = small-molecule binders of probe aNOTCH3, primary screen, biochemical, small-molecule microarray, 635/667 nm fluorescence (AID 1120); conditions: higher = more signal;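 further: probe is a biotin-tagged antibody raised against NOTCH3 rather than NOTCH3 protein; score merges spot fluorescence near 667 nm with spot signal to noise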
[3] = small-molecule binders of probe aNOTCH2, primary screen, biochemical, small-molecule microarray, 635/667 nm fluorescence (AID 1121); conditions: higher = more signal;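 further: score merges feature fluorescence read at 667 nm with its signal to noise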
[4] = target: Carbonic anhydrase 2 (Homo sapiens) (UniProt P00918); assay: CAII small-molecule binders, profiling panel, biochemical, small-molecule microarray, Alexa647-labelled CAII (AID 1122); conditions: CAII-A647 binding fluorescence, higher = more signal
[5] = COS7 lysate on small-molecule microarray, probe aHis, 635 nm (AID 1123); conditions: COS7 cell lysate, fluorescence, higher = more signal;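 further: z-score combines 667nm fluorescence intensity with signal-to-noise per printed compound spot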
[6] = compound binding in COS7 lysate, probe aLAP1, primary screen, cell lysate, small-molecule microarray (AID 1124); conditions: probe aLAP1, fluorescence, higher = more signal;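 further: lysate comes from COS7 cells expressing LAP1 and is applied at 0.3 µg/mL; score merges spot fluorescence near 667 nm with signal-to-noise over triplicate slides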
Sam68 (KHDRBS1) = assay: Sam68 small-molecule binders, primary screen, biochemical, small-molecule microarray, 635 nm fluorescence (AID 1125); conditions: small-molecule microarray binding, higher = more signal;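 further: score merges 667 nm channel intensity with signal to noise over triplicate slides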
[7] = test system: Chordin-like protein 2 (CHRDL2); assay: CHRDL2 small-molecule binders, primary screen, biochemical, small-molecule microarray, 635 nm fluorescence (AID 1126); conditions: small-molecule microarray binding, fluorescence 635 nm; higher = more signal;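 further: printed compound slides probed with Chrdl2 protein at 4 µg/mL for 1 h at 4 C; score merges 667 nm emission intensity with signal to noise over three replicate slides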
[8] = target: Concanavalin-A (Canavalia ensiformis) (UniProt P02866); assay: ConA small-molecule binders, primary screen, artefact control for SMM control protein annotation, biochemical, small-molecule microarray, Alexa647 label, 635 nm (AID 1127); conditions: ConA-A647 binding fluorescence, higher = more signal;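 further: z combines 667 nm emission intensity with signal-to-noise across three replicate slides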
Concanavalin-A (Canavalia ensiformis), sequence (P02866 whole entry, looked up): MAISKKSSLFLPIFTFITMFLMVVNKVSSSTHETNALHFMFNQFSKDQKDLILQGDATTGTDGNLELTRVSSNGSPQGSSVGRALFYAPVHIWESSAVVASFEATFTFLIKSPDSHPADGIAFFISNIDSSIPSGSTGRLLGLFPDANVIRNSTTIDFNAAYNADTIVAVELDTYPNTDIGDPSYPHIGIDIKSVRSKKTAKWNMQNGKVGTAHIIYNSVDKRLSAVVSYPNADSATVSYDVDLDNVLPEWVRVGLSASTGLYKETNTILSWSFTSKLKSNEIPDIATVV

| SMILES | composite z-score (Albumin (Bos taurus)) | composite Z-score [1] | composite z-score [2] | composite z-score [3] | composite z-score [4] | composite z-score [5] | composite z-score [6] | composite z-score (Sam68 (KHDRBS1)) | composite z-score [7] | composite z-score [8] |
| --- | --- | --- | --- | --- | --- | --- | --- | --- | --- | --- |
| CN1C(=O)C2C=CC(C(O)C(c3ccccc3)c3ccccc3)N(Nc3ccccc3)C2C1=O (stereo not given) | 0.959 | 0.462 (inactive) | 0.466 | 0.0018 | 0.453 | 2.72 | -0.167 | 1.31 | 0.106 | 1.16 |
| [N-]=[N+]=Nc1ccccc1[C@H]1OC(c2ccc(OCCCO)cc2)=N[C@@]1(CCS(=O)(=O)c1ccccc1)C(=O)N1CCOCC1 | 1.08 | 1.23 (inactive) | 0.586 | 0.358 | 0.522 | 2.65 | 0.603 | 1.3 | -0.409 | 1.22 |
| [N-]=[N+]=NCc1ccccc1C[C@]1(C(=O)NCc2ccccc2)COC(c2ccc(OCCCO)cc2)=N1 | 0.632 | 0.452 (inactive) | 0.112 | -0.0814 | 0.644 | 1.89 | 0.784 | 1.3 | -0.694 | 0.612 |
| CCOC(=O)C[C@H]1[C@H](OC(=O)c2ccccc2-c2ccccc2)[C@@H](NC(=O)c2ccc(-c3ccccc3)cc2)c2cc(OCCCO)ccc2N1C(=O)c1ccccc1 | 0.822 | 0.148 (inactive) | 0.0456 | -0.11 | 0.222 | 0.961 | -0.133 | 1.23 | 0.225 | 0.534 |
| CCOC(=O)C1=CC[C@@H](c2ccccc2)N(S(=O)(=O)c2ccc(C)cc2)[C@H]1c1ccc(C#N)cc1 | 0.801 | 0.662 (inactive) | 0.116 | -0.0158 | 0.356 | 1.56 | 0.791 | 1.33 | -1.25 | 1.12 |
| CCCC[C@H]1OB(O)C[C@H]2C1=C(COc1ccccc1)C[C@H]1C(=O)N(Cc3ccccc3)C(=O)[C@H]12 | 0.117 | 0.142 (inactive) | 0.0203 | -0.108 | 0.602 | 0.383 | 0.154 | 0.868 | 0.0092 | 1.12 |
| C=C(CCCC)C(=O)CC[C@H](OC(=O)c1ccccc1-c1ccccc1C(=O)O)c1ccc(CO)o1 | 0.734 | 0.0663 (inactive) | -0.0014 | -0.14 | 0.15 | 0.455 | 0.645 | 1.29 | 0.82 | 0.933 |
| CC(C)CNC(=O)[C@@]1(C)c2ccccc2C(=O)N(C(C)C)[C@H]1c1ccc(CO)cc1 | -1.44 | -0.0662 (inactive) | -0.146 | -0.132 | 0.903 | -0.445 | -0.121 | -1.06 | -1.02 | -2 |
| O=C1OCC=C[C@H]2OC34C=CCN(Cc5ccccc5)C(=O)[C@H]3N(CCCO)C(=O)[C@@H]4[C@@H]12 (stereo not given in full) | 0.792 | 2.97 (inactive) | 0.577 | 0.0753 | 0.786 | 3.07 | 1.08 | 0.89 | -0.888 | 0.226 |
| O=C1C2C=CC(C(O)c3ccc(Br)cc3)N(n3cnnc3)C2C(=O)N1Cc1ccccc1 (stereo not given) | 0.807 | -1.02 (inactive) | -0.0443 | -0.0004 | 0.259 | 1.57 | 0.448 | 1.29 | -0.064 | 1.07 |
| COc1c(C)cc(-c2cc3c(c(-c4ccccc4)n2)[Si](C(C)C)(C(C)C)O[C@H]3c2ccccc2)cc1C | -0.102 | -0.322 (inactive) | -0.0343 | -0.154 | -0.0516 | 0.0732 | -0.325 | 0.111 | 0.613 | 0.124 |
| COc1ccc([Si](C)(C)[C@@H]2[C@@H](CCO)O[C@]3(C(=O)N(Cc4ccccc4)c4ccc(N(C=O)c5ccccc5)cc43)[C@H]2C)cc1 | 0.624 | 1.04 (inactive) | -0.159 | -0.0682 | 0.497 | 0.937 | 0.719 | 0.601 | -0.15 | 0.762 |
| [N-]=[N+]=NCc1ccccc1C[C@]1(C(=O)NCCN2CCOCC2)N=C(c2ccc(OCCCO)cc2)O[C@H]1c1ccccc1CN=[N+]=[N-] | 0.825 | -0.0191 (inactive) | 0.399 | -0.0474 | 0.337 | -0.827 | 0.736 | 1.13 | -0.0255 | 1.05 |
| O=S(=O)(NCCCO)c1ccc(Br)cc1 | 0.45 | -0.854 (inactive) | -0.0414 | -0.057 | 0.62 | 0.0505 | 0.337 | 0.522 | 0.678 | 0.397 |
| Cn1c2c(c3ccccc31)C(=O)C1NC2C=CC1(C)C(=O)OCc1ccccc1 (stereo not given) | 0.445 | -0.0597 (inactive) | -0.242 | -0.166 | 0.682 | 1.77 | 1.46 | 1 | -2.55 | 0.909 |
| O[C@@H](Cc1ccccc1)[C@@H](/C=C/c1ccccc1)NCc1ccccc1Br | -0.786 | -0.577 (inactive) | -0.358 | -0.192 | -0.53 | 0.0935 | -0.329 | -0.815 | -0.77 | -1.05 |
| CCOC(=O)N1C(c2ccc(OCCCO)cc2)=NC(C(=O)OC)N1C(=O)OCC (stereo not given) | 0.878 | -0.363 (inactive) | 0.183 | -0.0326 | 0.733 | 1.73 | 0.626 | 1.18 | -0.105 | 1.09 |
| CN(C)CCCCCCNC(=O)[C@@H]1C[C@@H]2C(=O)N[C@@H](Cc3ccccc3)C(=O)N2[C@@H]1c1cccc(OCCO)c1 | -0.0152 | 0.816 (inactive) | 0.0715 | -0.0793 | 0.784 | 2.51 | 0.142 | 1.31 | 0.711 | 1.11 |
| COc1ccc([Si](C)(C)[C@H]2[C@H](CCO)O[C@@]3(C(=O)N(Cc4cccc(N5C(=O)c6cccc7cccc5c67)c4)c4ccccc43)[C@@H]2C)cc1 | 0.577 | 0.326 (inactive) | -0.122 | -0.148 | 0.23 | 0.856 | 1.42 | 1.13 | -0.27 | 0.863 |
| CCOC(=O)C=Cc1cccc(OC)c1O | 0.576 | 0.229 (inactive) | -0.426 | -0.14 | -0.288 | 0.0252 | -0.15 | 0.0147 | -1.32 | 0.149 |
| C/C=C/[C@H](CCn1cc([C@H](O)c2ccccc2)nn1)[Si](C)(C)c1ccc(OC)cc1 | -0.7 | -0.0164 (inactive) | -0.359 | -0.181 | 0.017 | -0.092 | 0.612 | -0.971 | -0.4 | -0.971 |
| C=C(CCCC)/C(=C/C[C@H](OC(C)=O)c1ccc(CO)o1)c1cc(C(=O)OC)ccc1OC | 0.588 | 0.297 (inactive) | 0.133 | -0.149 | 0.694 | 0.699 | 0.53 | 1.17 | 0.323 | 0.902 |
